Several values for one entry are separate records, joined by “and”; a condition that tells them apart may be missing. Identical values can stand only once. Screen size: about 34,000 compounds; about 290 (0.85%) showed an effect of 50% or more. This is one part of a sample in which strong results are shown more often than they occur.
System: Plasmodium falciparum
Assay: Plasmodium falciparum sporozoite viability assay
Type: functional, organism-based
Set-up: scale not given: in the data most compounds retested in dose-response had high values

| SMILES | Percent Effect [%] | Percent Effect (10 mM as filed; unlikely as a test dose) |
| --- | --- | --- |
| CC(C(=O)Nc1ccnn1C(C)C)N1CCN(Cc2ccccc2)CC1 (centres undefined) | -6.509 |  |
| Cc1nccc(-c2cccc(-c3ccn(CC4CCNC4)n3)c2)n1 (centres undefined) |  | -3.675% and -28.15% and -23.4% |
| CCCC(C)C(=O)NCc1cn2cc(Br)ccc2n1 (centres undefined) | -3.946 |  |
| Cc1nn(C)cc1C(=O)N1CCC(C(=O)c2nc3ccccc3s2)CC1 | 4.427 |  |
| Cc1cc(Nc2ccccn2)nc(C2CCCN(CCO)C2)n1.O=CO (centres undefined) | 9.991 |  |
| CC(C)c1n[nH]c(C(=O)Nc2ccccn2)c1Br |  | 107.3% and 96.92% and 105.3% |
| CC(=O)Nc1nc(C(=O)N2CCCCC2Cn2cc(C)cn2)cs1 (centres undefined) | -12.14 |  |
| Cl.O=C(Nc1ccccn1)c1cncc(C2CCNCC2)n1 | -0.4476 |  |
| CCc1nn(C)c(Cl)c1CN(CCOC)Cc1cnn(C)c1 | -2.336 |  |
| CNCC(=O)N1CCCC(c2ccnc(Nc3cnccn3)n2)C1 (centres undefined) | -8.636 |  |
| Cc1nnc2n1CCN(CCOc1ccccc1)C2 |  | -26.14% and -25.56% and -5.728% |
| CC1COCCN1C(=O)COc1ccc(Oc2ccccn2)cc1 (centres undefined) |  | 62.7% and 63.29% and 47.53% |
| CC(C1CC1)N(C)C(=O)c1cnc(-c2ccc3c(c2)OCO3)s1 (centres undefined) |  | 53.72% and 75.58% and 50.81% |
| O=C(O)C(F)(F)F.O=C1COC2(CCN(Cc3ccoc3)CC2)CN1c1ccsc1 | -2.422 |  |
| Cc1nn(C)cc1CN(C)Cc1cc2c(cc1OC(F)F)OCO2 | 5.075 |  |
| CN(C)C(=O)c1cnc(-c2ccc3c(c2)OCO3)s1 |  | -22.33% and -36.75% |
| O=C(c1ccc(-n2cccn2)nc1)N1CCC(c2ccn[nH]2)C1 (centres undefined) | -0.6869 |  |
| Cc1nnc(CN(C)Cc2nc3c(s2)CCCC3)o1 |  | 69.64% and 55.12% and 51.62% |
| O=C(CCc1ccsc1)Nc1ccnn1C1CCS(=O)(=O)C1 (centres undefined) | -2.999 |  |
| CN1CCCC1c1ccnc(-c2ccccc2)n1 (centres undefined) | 8.44 |  |
| CC(C)c1n[nH]c(C2CN(C(=O)c3cn4ccccc4n3)CCO2)n1 (centres undefined) | -4.937 |  |
| c1csc(-c2noc(CN3CCCC3Cn3cccn3)n2)c1 (centres undefined) |  | -21.92% and -8.385% and -5.28% |
| Cc1cnn(CC2CN(Cc3nc4ccccc4nc3C)CCO2)c1 (centres undefined) | -7.63 |  |
| COc1cccc(CSCC2=Nc3ccccc3S(=O)(=O)N2)c1 | -15.51 |  |

| SMILES | Percent Effect [%] | Percent Effect (10 mM as filed; unlikely as a test dose) |
| --- | --- | --- |
| CCc1ccc(C(=O)O)cc1S(=O)(=O)Nc1ccc(F)c(C#N)c1 | 9.76 |  |
| CC(C)COCCCNC(=O)NCC(O)c1cccc(F)c1 (centres undefined) | 2.496 |  |
| CC(C)(C)c1cn2nc(N3CCCC(Cn4cncn4)C3)sc2n1 (centres undefined) |  | 61.38% and 60.13% and 50.37% |
| Cc1cccc(C(=O)N2CCN(C(=O)Cc3ccccn3)CC2)c1C |  | 0.7402% and -14.31% and -17.8% |
| Cc1ccc(CN2CC[C@@H]3[C@@H](CO[C@H]3CN3CCN(C)CC3)C2)s1.O=C(O)C(F)(F)F.O=C(O)C(F)(F)F.O=C(O)C(F)(F)F | 10.79 |  |
| Cc1cccc(-c2noc(CN3CC(n4cc(C)cn4)C3)n2)c1 | -1.145 |  |
| Cc1ccc(CN(C)C(=O)CNC(=O)N2CCc3ccccc3C2)o1 | 1.19 |  |
| Cc1noc(CN(CCc2ccco2)Cc2cccc(C#N)c2)n1 |  | -11.78% and -9.281% |
| CN(C)CCNc1ccc(-c2nc(-c3ccccc3F)no2)cn1 |  | 80.1% and 68.27% |
| Cc1cc(C(F)(F)F)n2nc(C3CCN(S(C)(=O)=O)CC3)cc2n1 |  | -9.274% and -13.96% and -8.495% |
| CC(NC(=O)c1cc(N2CCNC2=O)ccc1F)c1ccc(F)cc1 (centres undefined) |  | -9.982% and -2.184% |
| CSc1cc2c(cc1NC(=O)NCC(=O)N(C)C)OCCO2 |  | -16.92% and -17.04% and -26.51% |
| COc1ccccc1CN(Cc1nc(CC(C)C)no1)C1CC1 | -1.432 |  |
| CN1CCCC1c1ccc(C(=O)N2CCc3ccccc3C2)s1 (centres undefined) |  | 96.19% and 93.66% and 95.32% |
| CC(=O)N1N=C(c2ccccc2)OC1C(=O)NCCc1ccc(C)cc1 (centres undefined) | -14.76 |  |
| COC1CN(C(=O)CC(C)C)CCC(=O)N(C)c2ccccc21 (centres undefined) | -36.78 |  |
| Cc1cc(C)nc(Nc2nccnc2C2CCCN(CCO)C2)n1 (centres undefined) | -0.8244 |  |
| COC(=O)[C@@H]1CN(C(=O)c2cscn2)C[C@H]1c1ccc(OC)cc1 | 5.827 |  |
| CC(C)(C)n1ncc2c1CCCC2NCc1cccc(C(N)=O)c1 (centres undefined) |  | -6.583% and -14.2% |
| NC(=O)Cn1cc(NC(=O)N2CCCC(O)C2)cn1 (centres undefined) | 9.794 |  |
| COc1ccc(C(CO)NC(=O)Nc2cccc(F)c2)cc1 (centres undefined) |  | 72.06% and 80.87% |
| N#Cc1c(C2CCOC2)cc(-c2ccc(N3CCCCC3)cc2)nc1N (centres undefined) |  | 29.44% and 63.96% and 52.39% |
| NC(=O)c1nc2c(s1)CCN(C(=O)Nc1ccccc1)CC2 | 13.34 |  |
| Cc1cn2c(n1)C(CNCC1=Cc3cc(Cl)ccc3OC1)CCC2 (centres undefined) |  | 86.97% and 100% and 87.02% |

| SMILES | Percent Effect [%] | Percent Effect (10 mM as filed; unlikely as a test dose) |
| --- | --- | --- |
| CC(=O)N1CC(c2ccnc(Nc3ccc(C)cn3)n2)C1 |  | 15.77% and 8.208% and 11.03% |
| CCOc1ccc(C(=O)N2CCCC(n3ccnc3C)C2)cc1OC (centres undefined) | 0.3069 |  |
| Cc1cc(C)nc(C2CCN(C(=O)c3cnc(N(C)C)nc3)C2)n1 (centres undefined) | -0.8427 |  |
| Brc1cccc(-c2nnc(CNCCn3cccn3)o2)c1 | 2.399 |  |
| CCn1c(N)nc2cc(C(=O)NCCNc3ncccc3C)cnc21 |  | -11.01% and -17.43% |
| Cc1cccc(C(=O)Nc2ccc(OC3CCN(C)CC3)cc2)c1 |  | 84.14% and 90.45% and 76.34% |
| CC(=O)N1N=C(c2cccs2)OC1C(=O)Nc1ccc(C)cc1 (centres undefined) | -16.37 |  |
| CCn1c(N)nc2cc(C(=O)NCc3ccccc3Cl)cnc21 |  | -6% and 9.799% and 1.435% |
| Cc1cc(N2CCC3(CCCN(CCO)C3=O)C2)nc2cc(Cl)ccc12 (centres undefined) | -0.3581 |  |
| CCOc1ccnc(N[C@@H](Cc2ccccc2)C(N)=O)n1 | 0.8772 |  |
| Cc1nccn1CC1CCCN1S(=O)(=O)Cc1ccc(F)cc1 (centres undefined) | 5.478 |  |
| Cc1ccc(CN2CCCC(c3cncc(C)n3)C2)cn1 (centres undefined) | 7.699 |  |
| O=C(CCCc1nc(-c2ccccc2)no1)N1CCN(CCO)CC1 | 11.73 |  |
| CN1CCN(C2CCN(c3cnc4ccccc4n3)CC2)C1=O |  | 71.66% and 96.44% and 85% |
| O=C(CCc1ccc2c(c1)OCO2)N1CCCC(n2cccn2)C1 (centres undefined) |  | -3.407% and -9.243% and -9.365% |
| Cc1noc(C)c1CN(C)C(=O)NC1CCCN(S(C)(=O)=O)C1 (centres undefined) | 9.671 |  |
| CCOC(=O)c1sc2ccsc2c1CNC(=O)CCOC | -1.34 |  |
| O=C(NCCc1ccccc1)c1cccc(S(=O)(=O)NC2CCOC2)c1 (centres undefined) | -7.302 |  |
| CC(=O)Nc1nc(C(=O)N2CCCC(c3cc(C)[nH]n3)C2)cs1 (centres undefined) | 3.993 |  |
| OC(COCc1ccccc1)CN1CCC(c2ccn[nH]2)CC1 (centres undefined) | 8.709 |  |
| COc1ccc(S(=O)(=O)NC(=O)COC2CCCCC2)cc1C | -5.465 |  |
| Cc1ccccc1OCCC(=O)N1CCC(c2nncn2C)CC1 |  | 2.17% and -2.919% and 0.9191% |
| Cc1cccc(CN2C[C@@H]3CN(C(=O)C4CC=CC4)C[C@@H]3C2=O)n1 | -3.24 |  |
| Cc1cccc(NC(=O)c2cnc(C3CCCNC3)cn2)n1 (centres undefined) |  | 4.473% and -18.26% and -18.86% |

| SMILES | Percent Effect [%] | Percent Effect (10 mM as filed; unlikely as a test dose) |
| --- | --- | --- |
| Cc1nc(CN2CCCC(NCc3nc4ccccc4s3)C2)no1 (centres undefined) | 12.82 |  |
| CC(C)c1cc(C(=O)NCCn2nc3ccccn3c2=O)n[nH]1 | -7.561 |  |
| NC(=O)C1CN(c2ccc3cc(Br)ccc3n2)CCO1 (centres undefined) |  | 80.55% and 85.86% |
| O=C(Cn1cc(C2CC2)nn1)N(Cc1ccco1)CC1CCCO1 (centres undefined) | -0.6519 |  |
| NC(=O)c1cc(C2CCCN(C(=O)CCc3ccncc3)C2)n[nH]1 (centres undefined) | -0.3069 |  |
| O=C(C1CC1)N1CCc2nc(C3CCN(C(=O)C4CC4)C3)nc(O)c2C1 (centres undefined) | 2.355 |  |
| CC(=O)NCCC(=O)NCc1cc(Br)ccc1OC(F)F | -22.55 |  |
| CN1C(=O)CCCC12CCCN(C(=O)c1ccoc1)C2 (centres undefined) | 8.123 |  |
| CNC(=O)CCNC(=O)CCc1c(C)nc2cc(O)nn2c1C | 8.263 |  |
| Cn1cc(CCC(=O)NS(=O)(=O)N2CCCc3ccccc32)cn1 |  | 95.69% and 93.95% and 93.94% |
| Cc1ccc(C(C)NC(=O)CNCCn2cccn2)cc1C (centres undefined) | -5.595 |  |
| Cc1cnn(CC2CCCN2C(=O)c2c(C)noc2C(C)C)c1 (centres undefined) | 2.244 |  |
| Cc1c(-c2cc(C(=O)N3CCc4ncc(Cl)cc4C3)on2)cnn1C | 3.017 |  |
| CNc1cc(C)nc(C2CN(Cc3ccc(Cl)cn3)CCO2)c1 (centres undefined) | 20.7 |  |
| CC1=N[C@@]2(CC[C@@H]3CN(Cc4ccccc4)C[C@@H]32)C(=O)N1CC1CC1.O=C(O)C(F)(F)F | 2.527 |  |
| O=C1CN(c2ccc(CNC(=O)NCCO)cc2)CCN1 | 1.887 |  |
| OC1CCN(c2ccc(CNc3nc4ccccc4s3)cc2F)CC1 |  | 62.02% and 41.95% and 71.05% |
| C[C@H]1C(=O)NC[C@H]2CN(Cc3cccc(F)c3)C[C@H]21.O=C(O)C(F)(F)F | -1.083 |  |
| CC(C)CC(=O)N1CCC(Nc2nc(O)cc(-c3ccsc3)n2)CC1 | 14.33 |  |
| O=C(Nc1cccnc1)C1Cc2nc(-c3ccsc3)sc2N1CC1CC1.O=C(O)C(F)(F)F (centres undefined) |  | 89.12% and 90.39% and 85.39% |
| CC(C)(C)n1ncc2c(=O)n(CC(=O)NCc3ccccc3Cl)cnc21 |  | 89.9% and 78.88% |
| O=C(NC1=NCCCN1c1ccc(Cl)cc1)c1cccc(Cl)c1 |  | -9.725% and -15.1% and -5.453% |

— ChEMBL document CHEMBL3988442, “University of Dundee, Small-Polar-MMV Screening Library” (2021)
